14 molecules from PubChem BioAssay (NCI) can be followed below.

SMILES strings stand for the structures. Compounds without any hit were thinned out: in the full panel of roughly 79,000, 15% have a hit. A number with no mark means an inactive call. No stated cut-off is given here; in the data, active means growth inhibition above about 70%; inactive means the rest. Where a SMILES comes first, the peptide text is derived from it. Bridges are numbered along the chain shown (N, C = ends). Roman numbers before positions name the chains, in order. The star is where a group is joined. Cbz = O=C(OCc1ccccc1)*

This experiment is described as follows: NCI Yeast Anticancer Drug Screen. Data for the mlh1 rad18 strain (AID 175). As to conditions: S. cerevisiae mlh1 rad18 strain growth inhibition; at 50.0 µM; active compounds read high. The essentials: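 Test agents were incubated with a yeast strain of defined genotype (DNA damage repair defect). Inhibition of growth was derived by comparison with vehicle-exposed cultures.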
Turning to `CCOC(=O)c1c(C)c(=O)cnc2c(C#N)cnn12`, the growth inhibition is -8.35%.

As to `COc1ccc(-c2c3c(n(C4OC(COC(C)=O)C(OC(C)=O)C(OC(C)=O)C4OC(C)=O)c(=S)c2C#N)CC(C)(C)CC3=O)cc1` (centres undefined), the growth inhibition is 8.9%.

`O=c1[nH]c(Nc2ccc(Cl)c(C(F)(F)F)c2)nc2nc[nH]c12`: the growth inhibition was 23.1%.

With `COC1OC(CO)C(OC(C)=O)C(OC(C)=O)C1OC(C)=O` (centres undefined), the growth inhibition is 1.8%.

`COc1cc2c(c(Cl)c1OC)CCN(C)CC2c1ccccc1` (centres undefined): the growth inhibition was 1.85%.

`Clc1ccccc1CSc1cc(SCc2ccccc2Cl)nc(SCc2ccccc2Cl)n1`: the growth inhibition was 22%.

With `NNc1nnnc2ccccc12`, the growth inhibition is 22.2%.

Turning to `O=C(NCCCl)Oc1ccccc1`, the growth inhibition was -9.1%.

For the molecule `CCCCn1cnc2ccc(N)cc2c1=O`, the growth inhibition is 2%.

With `CCCCCCCCCCCC(=O)OCCS(=O)(=O)CCOC(=O)CCCCCCCCCCC`, the growth inhibition is 22.2%.

With `Cc1ccc(NC(=O)C(=O)C2NC(=S)NC2=O)c([N+](=O)[O-])c1` (centres undefined), the growth inhibition was 8.55%.

Take `CC(C)C(NC(=O)C(CSSCC(NC(=O)OCc1ccccc1)C(=O)NC(C(=O)O)C(C)C)NC(=O)OCc1ccccc1)C(=O)O` (stereo not drawn) (I: Cbz-Cys-Val-OH / II: Cbz-Cys-Val-OH; disulfide I:1-II:1; configuration not given here): the growth inhibition was 3.3%.

With `S=C(Cl)Sc1ccc(-c2ccc(SC(=S)Cl)cc2)cc1`, the growth inhibition is -7.9%.

For the molecule `NC(CSC(c1ccccc1)(c1ccccc1)c1ccc(C(=O)O)cc1)C(=O)O` (centres undefined), the growth inhibition is 9.85%.
